In PubChem BioAssay (Tox21):
Values joined by “and” are separate entries in the source; they are usually repeats but may differ in a detail not shown here. Equal values may be shown once. Records with an inconclusive call do not appear. A number with no mark means an inactive call. Active and inactive are the calls of the source. Calls come from the whole dose curve; as a rule, active = well fitted inhibition curve with a large enough effect in the repeat runs; inconclusive = weak or mixed curves, or effect the other way; inactive = no such curve, though single readings can be large or run the other way.

target: Nuclear receptor ROR-gamma (Homo sapiens) (UniProt P51449); assay: qHTS assay to identify small molecule antagonists of the retinoid-related orphan receptor gamma (ROR-gamma) signaling pathway (AID 1159521; note: nearly all actives have a fitted effect of over 50% in size; for activity change, negative = inhibition: top concentration of the series differs between compounds); conditions: Tet-on RORgamma CHO cells, RORE-luciferase, 16 h; series mostly up to 92.4 µM; activity change, negative = inhibition: at the top concentration
Source text: U.S. Tox21 Program National Center for Advancing Translational Sciences [NCATS] NIH Chemical Genomics Center [NCGC] U.S. Environmental Protection Agency [EPA] National Institutes of Environmental Health Sciences [NIEHS] National Toxicology Program [NTP] U.S. Food and Drug Administration [FDA] Tox21 Assay Overview: Nuclear steroid hormone receptors are involved in many biological processes including inflammatory responses, cell proliferation, and apoptosis. Environmental factors or compounds disrupting these nuclear receptor pathways and gene expression may promote susceptibility to immunotoxicants and autoimmune diseases. One important group of these expression factors are the retinoid-related orphan receptors. To assess compounds that may interfere with the retinoid-related orphan receptor gamma (ROR-gamma) transcription factor, a cell-based luciferase assay was used. The CHO cell-based assay utilizes a TET-inducible ROR expression factor and ROR response element-LUC reporter gene. Reporter gene activity was induced using Doxycycline Hyclate and measured after 16 hr incubation. Tet-on ROR gamma CHO cells were used to screen against the Tox21 10K compound library for ROR gamma antagonists by quantification of decreased reporter gene activity in terms of decreased luminescence.
Tox21 Assay Protocol Summary: Tet-on ROR gamma CHO cells were dispensed at 1,000 cells in 4 uL of culture medium per well into white wall/solid bottom 1536-well plates using a Multidrop Combi (Thermo Scientific, Waltham, MA) dispenser. Following incubation at 37 C and 5% CO2 for 4 hr, 23 nL of compounds dissolved in DMSO, positive controls or DMSO only were transferred by a Pintool station (Kalypsys, San Diego, CA) and after 2 hr incubation at 37 C, one ul of 1 uM (final concentration) of Doxycycline Hyclate was added to all the wells by using a Flying Reagent Dispenser (FRD) (Aurora Discovery, San Diego, CA). After 16 hr incubation at 37 C and 5% CO2, 5 uL of ONE-Glo reagent (Promega Corporation, Madison, WI) was added to each assay plate using FRD. After 30 min incubation at room temperature, luminescence was quantified on a ViewLux plate reader (Perkin Elmer, Waltham, MA).
% is set by controls: 0 for no effect and ±100 for the full control effect; potency is the fitted concentration of half-maximal effect.

For `Oc1c(I)cc(Cl)c2cccnc12`, the Potency was 54.4 µM (active).
`CCCCCCCCCCCCCC[N+](C)(C)C` was tested, and the Potency was 11.8 µM (active) and 24.3 µM (active) and 11.9 µM (active).
With `Cc1cc(C(C#N)c2ccc(Cl)cc2)c(Cl)cc1NC(=O)c1cc(I)cc(I)c1O` (stereo not given) the Potency was 29.8 µM (active).
`CCCCN(CCCC)CC(O)c1cc(Cl)cc2c1-c1ccc(Cl)cc1/C2=C/c1ccc(Cl)cc1` (stereo not given) was tested, and the Potency was 29.8 µM (active).
In the case of `Oc1ccccc1O`, the Potency is reported as 8.74 µM (active) and 27.3 µM (active).
For `CN1CCN(Cc2cc(-c3ccc4[nH]c(=O)oc4c3)co2)[C@@H](c2ccc(F)cc2)C1`, the Potency was 26.3 µM (active).
For `CCC(C)n1ncn(-c2ccc(N3CCN(c4ccc(OC[C@H]5CO[C@](Cn6cncn6)(c6ccc(Cl)cc6Cl)O5)cc4)CC3)cc2)c1=O` (stereo not given in full), the Potency was 1.19 µM (active).
In the case of `CC(C)(C)c1ccc(C(O)CCCN2CCC(C(O)(c3ccccc3)c3ccccc3)CC2)cc1` (stereo not given), the Potency is reported as 13.3 µM (active).
`CN(C)c1ccc(C(=C2C=CC(=[N+](C)C)C=C2)c2ccc(N(C)C)cc2)cc1` was tested, and the Potency was 1.36 µM (active) and 1.54 µM (active) and 2.66 µM (active).
`COc1c(C)c2c(c(O)c1C/C=C(\C)CCC(=O)OCCN1CCOCC1)C(=O)OC2` was tested, and the Potency was 0.237 µM (active).
`c1ccc(C(O[C@@H]2CCCN(CCc3ccc4c(c3)OCO4)C2)c2ccccc2)cc1` was tested, and the Potency was 61.1 µM (active).
`C=C(CC)C(=O)c1ccc(OCC(=O)O)c(Cl)c1Cl` was tested, and the Potency was 54.1 µM (active).

Going from `CCC(=O)C(=O)CC` to `CC(C)OC(=O)C(O)(CC(=O)O)CC(=O)O`, the “activity change, negative = inhibition” value falls from 0.639% to -2.29%.

First: OC[C@H]1O[C@H](O[C@H]2O[C@H](CO)[C@@H](O)[C@H](O)[C@H]2O)[C@H](O)[C@@H](O)[C@@H]1O
Second: OC[C@@H](O)[C@@H](O)CO
The “activity change, negative = inhibition” value of the first is higher: -4.99% for the first, -12.1% for the second.

First: CNc1ccc([N+](=O)[O-])cc1
Second: CCCCNS(=O)(=O)c1ccc(C)cc1
The “activity change, negative = inhibition” value of the first is higher: 74.8% for the first, -8.48% for the second.

Compared with `CCCCC/C=C\C/C=C\CCCCCCCC(=O)O`, `CCCCC(CC)COC(=O)CCCCC(=O)OCc1ccccc1` (stereo not given) is higher in “activity change, negative = inhibition” value: -6.42% for the first, 62.4% for the second.

Going from `O=C1OC2(c3ccc(O)cc3Oc3cc(O)ccc32)c2ccc(N=C=S)cc21` to `O=C1C(c2[nH]c3ccc(S(=O)(=O)O)cc3c2O)=Nc2ccc(S(=O)(=O)O)cc21`, the “activity change, negative = inhibition” value falls from 1.19% to -30%.

Compared with `CCCC(=O)OC(C)(C)Cc1ccccc1`, `O=C(Oc1ccccc1)Oc1ccccc1` is higher in “activity change, negative = inhibition” value: 6.35% for the first, 52% for the second.

Compared with `ClCCl`, `Clc1nnc(Cl)c2ccccc12` is lower in “activity change, negative = inhibition” value: 12.4% for the first, 1.51% for the second.

Going from `C[Si](Cl)(c1ccccc1)c1ccccc1` to `C=C(C)c1cccc(C(=C)C)c1`, the “activity change, negative = inhibition” value rises from -4.63% to 15.4%.

Going from `c1ccsc1` to `COC(C)=O`, the “activity change, negative = inhibition” value rises from -5.59% to 2.41%.

In the case of `OC/C=C/CO`, the “activity change, negative = inhibition” value is reported as 10.4%.

Compared with `O=C1CCc2cc(OCCCCc3nnnn3C3CCCCC3)ccc2N1`, `CN(C)CCN1CCN(c2cccc(Cl)c2)C1=O` is higher in “activity change, negative = inhibition” value: -27.9% [at 42.5 µM] for the first, -0.951% [at 42.5 µM] for the second.

First: COC(=O)Nc1nc2ccc(C(=O)c3ccccc3)cc2[nH]1
Second: O=C(O)Cc1ccc2c(c1)C(=O)c1ccccc1CO2
The “activity change, negative = inhibition” value of the first is lower: 11.2% [at 42.5 µM] for the first, 48.9% [at 42.5 µM] for the second.

Compared with `O=c1[nH]c(=O)n([C@H]2C[C@H](O)[C@@H](CO)O2)cc1F`, `CC(C(=O)O)c1ccc2c(c1)[nH]c1ccc(Cl)cc12` (stereo not given) is higher in “activity change, negative = inhibition” value: -11.1% [at 42.5 µM] for the first, 53.8% [at 42.5 µM] for the second.

First: CC(N=C(NC#N)Nc1ccncc1)C(C)(C)C (stereo not given)
Second: Cc1cccc(C(=O)O)c1O
The “activity change, negative = inhibition” value of the first is lower: -4.45% [at 42.5 µM] for the first, 10.6% [at 42.5 µM] for the second.

For `COc1ccc2c(c1)c(CC(=O)OC/C=C(\C)CC/C=C(\C)CCC=C(C)C)c(C)n2C(=O)c1ccc(Cl)cc1`, the “activity change, negative = inhibition” value was 37.8% [at 42.5 µM].
